The text below walks through data of PubChem BioAssay (NCI).

Test in all cases: NCI-60 one-dose screen, 48 h (100 = growth as untreated, 0 = no growth, -100 = all killed)
Conditions in all cases: 10 µM

The test system of experiment [1] is NCI-H23 lung.
In experiment [2] the test system is NCI-H226 lung.
The subject of experiment [3] is NCI-H322M lung.
Experiment [4] deals with HOP-62 NSCLC.
In experiment [5] the test system is NCI-H460 lung.
In experiment [6] the test system is NCI-H522 lung.
In experiment [7] the test system is A549/ATCC NSCLC.
Experiment [8] has as its system 786-0 renal.
The test system of experiment [9] is COLO 205 colon.

The structures appear in SMILES notation. The panel holds about 83,000 compounds, 20% with a hit somewhere; the sample as a whole holds those more often.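 Activity criterion: percent growth below 10, measured after cells in 96-well plates were exposed to a single compound concentration for 48 hours.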 Unmarked numbers belong to inactive results. Calls of active or inactive are those of the source.

For the molecule `Nc1nc(OCc2ccccc2)c2[nH]cnc2n1`, the growth is 93.6% in [1]; 96% in experiment [2]; 118% in experiment [3]; 100% in experiment [4]; 107% in experiment [5]; 86.5% in [6]. Moreover, the growth in experiment [7] was 105%; in experiment [8] it was 87.1%; in experiment [9], 114%.
Consider `CCNCCCCNCCCCNCCCCNCCCCNCC`, for which the growth in [1] is 49.5%; in experiment [2], 134%; in [3] it was 42.1%; in [4] it was 113%; in experiment [5], 76.1%; in [6], 87.3%. The growth in experiment [7] is 54.4%; in experiment [8] it was 150%; in experiment [9] it was 69.1%.
With `CC1SC(N)=NC1=O` (centres undefined), the growth was 94.8% in [1]; 107% in experiment [2]; 114% in experiment [3]; 79.5% in experiment [4]; 115% in experiment [5]; 97.5% in experiment [6]. In addition, the growth in [7] is 102%; in experiment [8], 95.3%; in experiment [9], 138%.
In the case of `Cc1cc(N2CCC(N3CCCC3)CC2)nc(/N=C(\N)Nc2ccc(Cl)c(Cl)c2)n1`, the growth in experiment [1] is 56.8%; in experiment [2], 84.6%; in experiment [3] it was -30.6% (active); in experiment [4], -8.02% (active); in experiment [5] it was -67.8% (active); in [6], -66.4% (active). Besides, the values for the growth in experiment [7], in experiment [8] and in experiment [9] were -22.1% (active), -54.3% (active) and -82.3% (active), respectively.
As to `CC(=O)c1ccc2c(ccc3ccccc32)c1`, the growth in experiment [1] was 102%; in experiment [2], 94%; in experiment [3] it was 105%; in experiment [4] it was 115%; in [5] it was 101%; in experiment [6] it was 93.1%. Besides, the growth was 95.3% in experiment [7], 91% in [8] and 111% in experiment [9].
For `O=C(N/N=C/c1ccccc1O)Nc1nn[nH]n1`, the growth is 106% in [1]; 96.4% in experiment [2]; 97% in experiment [3]; 111% in [4]; 102% in experiment [5]; 95.4% in experiment [6]. Also, the growth in experiment [7] was 108%; in experiment [8] it was 108%; in experiment [9] it was 109%.
As for `C/C(O)=C(\C=N\C(N)=S)C(=O)Nc1ccccc1`, the growth in experiment [1] is 94.5%; in experiment [2], 87.1%; in [3] it was 104%; in experiment [4], 90.9%; in experiment [5], 99.9%; in experiment [6] it was 83.7%. Besides, the growth in [7] was 100%; in [8], 105%; in experiment [9] it was 104%.
For `CC(=O)Nc1cccc(NC(C)=O)n1`, the growth is 128% in [1]; 103% in experiment [2]; 104% in experiment [3]; 101% in experiment [4]; 104% in experiment [5]; 100% in experiment [6]. For the same molecule, the growth is 108% in experiment [7], 101% in experiment [8] and 123% in experiment [9].
As for `CC(=O)OCCC(C)CCC=C(C)C` (centres undefined), the growth in experiment [1] was 105%; in experiment [2], 105%; in [3], 114%; in experiment [4], 108%; in experiment [5], 104%; in experiment [6] it was 92.7%. Also, the figures for the growth in experiment [7], in experiment [8] and in experiment [9] were 101%, 108% and 114%, respectively.
As to `COc1cc(/C=N\Nc2ccccc2)ccc1OC(=O)c1ccccc1`, the growth in [1] was 79.5%; in [2], 74.9%; in [3], 59.8%; in experiment [4] it was 77.8%; in [5] it was 44.2%; in experiment [6], 20.6%. In addition, the growth in experiment [7] was 68.6%; in [8] it was 78.4%; in [9], 84.8%.
Turning to `Nc1nc(N)c(N=Nc2ccc(C(=O)O)cc2)c(N)n1`, the growth in [1] is 99.6%; in experiment [2] it was 108%; in experiment [3], 104%; in experiment [4] it was 106%; in experiment [5], 117%; in [6], -5.11% (active). Further, the results for the growth in experiment [7], in experiment [8] and in experiment [9] were 51.8%, 107% and 117%, respectively.
Turning to `C=C[Si](OC(C)=O)(OC(C)=O)OC(C)=O`, the growth was 106% in experiment [1]; 111% in experiment [2]; 87.6% in [3]; 89.5% in experiment [4]; 103% in experiment [5]; 88.7% in [6]. Besides, the growth in experiment [7] is 104%; in [8] it was 98.5%; in experiment [9], 107%.
Turning to `CN(C)CCN(C)CC(C)(C)C(=O)/C=C/c1ccc(Cl)cc1`, the growth in experiment [1] is 5.94% (active); in [2], -3.14% (active); in experiment [3], 5.34% (active); in [4], 3.79% (active); in [5], -14.9% (active); in [6], -62.6% (active). The growth in [7] was 8.12% (active); in [8] it was -22.5% (active); in experiment [9], -86.5% (active).
As to `CC1=NN(c2ccccc2)C(=O)/C1=C\N1CC(=O)NC1=S`, the growth was 98.1% in experiment [1]; 98.4% in experiment [2]; 108% in experiment [3]; 99.5% in [4]; 98.6% in experiment [5]; 81.7% in experiment [6]. Besides, the results for the growth in experiment [7], in [8] and in experiment [9] were 100%, 104% and 106%, respectively.
`CC1=C(/C=C/C(C)=C/C=C/C(C)=C/CO)C(C)(C)CCC1`: the growth in [1] is 102%; in [2], 104%; in experiment [3] it was 105%; in [4], 104%; in experiment [5] it was 117%; in experiment [6], 105%. The growth in experiment [7] was 102%; in experiment [8], 103%; in experiment [9] it was 110%.
In the case of `N#Cc1ccc(NC(=O)Nc2cccc(C#N)c2)cc1`, the growth is 86.3% in [1]; 116% in experiment [2]; 116% in [3]; 112% in experiment [4]; 78.8% in experiment [5]; 51.9% in experiment [6]. The growth is 69.1% in experiment [7], 97.5% in [8] and 160% in experiment [9].
